Experimental data: PubChem BioAssay
Activity calls are given as the source filed them.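 Rule for the calls, unless noted: active = inhibition at or above 50% at 10 µM; inactive = inhibition below 50%.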

How the values were obtained:
[1] = inhibitors of TNFa-induced NFkB p65 translocation, primary screen, imaging, HUVEC, MLSMR starter and 10KST1 sets (AID 438;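 active = inhibition above 20% together with a positive visual image hit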;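 note: compound added about 3h40 before a 20 min TNFalpha stimulation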;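 for inhibition: signal is the nuclear over cytoplasmic p65 intensity ratio per well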); details: HUVEC TNFa-induced p65 nuclear translocation; cell count: measured here: nuclei count (cytotoxicity indicator), at 2.08 µM; inhibition: at 2 µM, stronger effect = higher value, 0% TNFa-plus-vehicle, 100% no-TNFa wells
[2] = reduction of polyQ htt aggregates in cells – imaging, exon1htt(103Q)mCFP cells, high-content imaging, primary screen (AID 483;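 active = visual image review flags a hit and inhibition of aggregation exceeds 20%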;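 note: compound exposure lasted 3 days before fixation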;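 for nuclei count: percent of the per-plate median nuclei count of sample wells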); details: exon1htt(103Q)mCFP cell line, aggregate imaging, at 2 µM; inhibition of aggregation: stronger effect = higher value; nuclei count: measured here: cell count, toxicity
[3] = endothelial E-selectin expression blockers – imaging, HUVEC, immunofluorescence, MLSMR starter and 10KST1 sets, primary screen (AID 487;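 active = visually confirmed hit in the image check and inhibition above 20%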;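 for inhibition: signal is fraction of cell area covered by stained E-selectin grains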;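 for nuclei count: 100% = median nuclei count of all wells on the same plate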); details: HUVEC TNFalpha-induced E-selectin immunofluorescence imaging, at 2 µM; inhibition: stronger effect = higher value; nuclei count: measured here: cell number, toxicity
[4] = target: Voltage-gated potassium channel subunit beta-2 (Rattus norvegicus) (UniProt P62483); assay: inhibitors of rat Kvbeta2 reductase activity – biochemical, NADPH fluorescence, primary screen (AID 622;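 active = fluorescence slope higher than the sample average by over 3 SD, cut at about -0.22 in these data, passing the limit was not always enough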;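 note: slope of raw intensity against log time taken from 70 to 1610 s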); details: recombinant KvBeta, 4-cyanobenzaldehyde reduction, at 10 µM, stronger effect = higher value
[5] = target: Voltage-gated potassium channel subunit beta-2 (Rattus norvegicus) (UniProt P62483); assay: enhancers of rat Kvbeta2 NADPH turnover – biochemical, NADPH fluorescence, primary screen (AID 623;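 active = NADPH fluorescence slope more negative than the mean of all samples by about 3 SD, 99.7% confidence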;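 note: fluorescence intensity change per second fitted from 20 to 320 s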); details: Recombinant KvBeta, NADPH fluorescence decrease slope, 10 min; at 10 µM; stronger effect = lower value
[6] = target: Alpha-2C adrenergic receptor (Homo sapiens) (UniProt P18825); assay: compounds altering alpha2C-coupled GIRK flux – cell-based, HEK293 alpha2C/GIRK1/2, thallium flux, primary screen (AID 624;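 active = fluorescence slope after compound addition differing from the mean of all screened samples at 99.7% confidence, in either direction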;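 note: slope of fluorescence ratio to pre-addition baseline per second over 15 to 24 s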); details: thallium flux BTC fluorescence, at 10 µM, actives lie on both sides
[7] = blockers of RIG-like receptor reporter activation – cell-based, Sendai virus stimulus, luciferase, 10K MLSCN set, TLR/RLR signaling modifier project, primary screen (AID 602276); details: HEK293 RL24 IRF3 luciferase reporter, at 10 µM, stronger effect = higher value;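 note: firefly luciferase from ISG56 promoter only with Renilla not read in this screen; 0% = Sendai virus plus DMSO and 100% = medium plus DMSO without virus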
[8] = TLR3 IRF3 reporter activation blockers – cell-based, poly I:C stimulus, luciferase, 10K MLSCN set, primary screen (AID 602277;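 active = inhibition of the reporter signal at or above 50%; inactive = inhibition below 50%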); details: HEK293-TLR3 RL24 IRF3 luciferase reporter, at 10 µM, stronger effect = higher value

Sequence of Voltage-gated potassium channel subunit beta-2 (Rattus norvegicus) (P62483 whole entry, looked up): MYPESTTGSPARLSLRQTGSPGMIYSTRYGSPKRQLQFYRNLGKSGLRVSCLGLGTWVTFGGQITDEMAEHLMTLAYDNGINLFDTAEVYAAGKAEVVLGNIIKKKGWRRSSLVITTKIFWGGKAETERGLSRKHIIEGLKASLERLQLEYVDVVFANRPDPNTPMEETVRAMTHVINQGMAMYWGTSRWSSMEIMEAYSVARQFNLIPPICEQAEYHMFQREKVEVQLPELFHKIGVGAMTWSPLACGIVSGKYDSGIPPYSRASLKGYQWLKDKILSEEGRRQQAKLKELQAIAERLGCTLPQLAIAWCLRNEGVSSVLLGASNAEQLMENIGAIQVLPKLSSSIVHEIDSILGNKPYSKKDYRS
Sequence of Alpha-2C adrenergic receptor (Homo sapiens) (P18825 whole entry, looked up): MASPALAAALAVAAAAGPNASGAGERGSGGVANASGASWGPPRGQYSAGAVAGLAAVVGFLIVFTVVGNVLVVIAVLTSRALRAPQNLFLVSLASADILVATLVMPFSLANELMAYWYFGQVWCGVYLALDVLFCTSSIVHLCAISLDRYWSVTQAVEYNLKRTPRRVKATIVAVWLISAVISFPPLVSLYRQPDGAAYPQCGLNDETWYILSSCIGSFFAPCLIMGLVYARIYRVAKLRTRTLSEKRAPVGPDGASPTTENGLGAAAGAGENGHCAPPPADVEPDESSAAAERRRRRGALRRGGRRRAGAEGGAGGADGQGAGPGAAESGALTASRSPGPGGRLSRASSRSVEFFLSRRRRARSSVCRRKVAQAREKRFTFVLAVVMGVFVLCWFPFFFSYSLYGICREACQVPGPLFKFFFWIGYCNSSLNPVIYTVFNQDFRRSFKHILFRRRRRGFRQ

Row | Compound | cell count [1] | inhibition [1] | inhibition of aggregation [2] | nuclei count [2] [%] | inhibition [3] | nuclei count [3] [%] | fluorescence slope [4] | NADPH fluorescence slope [5] | slope [6] | inhibition [7] | inhibition [8]
1 | CC(=O)Nc1c(C(=O)O)[nH]c2ccccc12 | 463 | -9.1% (inactive) | -7.5% (inactive) | 96 | -46.4% (inactive) | 104 | -0.367 (inactive) | -2e-05 (inactive) | 0.00513 (inactive) | 0.607% (inactive) | 19.4% (inactive)
2 | Cc1cccc(N2C(=O)CC(N3CCN(c4cccc(C(F)(F)F)c4)CC3)C2=O)c1 (centres undefined) | 593 | -7.2% (inactive) | 3.8% (inactive) | 126 | -13.6% (inactive) | 119 | -0.386 (inactive) | 8.5e-06 (inactive) | 0.00436 (inactive) | 10.3% (inactive) | 36.4% (inactive)
3 | Cc1cccc(NC(=O)CSc2nnc(-c3cc(C)n(-c4ccccc4)c3C)o2)c1C | 590 | -16.6% (inactive) | -14.8% (inactive) | 48 | -27.3% (inactive) | 111 | -0.6 (inactive) | -1.4e-05 (inactive) | 0.00877 (inactive) | 5.08% (inactive) | 52.9% (active)
4 | C/C=C/COC(=O)c1[nH]c2c(c1C)C(=O)CC(c1ccco1)C2 (centres undefined) | 582 | 13.8% (inactive) | 4.4% (inactive) | 3.3 | -141% (inactive) | 97 | -0.496 (inactive) | -1.1e-06 (inactive) | 0.00708 (inactive) | 25.7% (inactive) | 82.7% (active)
5 | O=C(OCCN1C(=O)c2ccccc2C1=O)c1ccc(S(=O)(=O)N2CCCCCC2)cc1 | 390 | -9.2% (inactive) | -7.2% (inactive) | 95.1 | -10.3% (inactive) | 108 | -0.605 (inactive) | -2.9e-05 (inactive) | 0.00625 (inactive) | 19.6% (inactive) | 12.1% (inactive)
6 | CC1CCCCN1C(=O)Cn1nnc(-c2cccnc2)n1 (centres undefined) | 493 | 8% (inactive) | -12% (inactive) | 93.1 | -23.4% (inactive) | 95.3 | -0.485 (inactive) | -4.8e-05 (inactive) | 0.00445 (inactive) | 9.95% (inactive) | 16.3% (inactive)
7 | CCOC(=O)C(C(=O)OCC)C(C)C#CCN1CCCCC1 (centres undefined) | 325 | -1.3% (inactive) | -11.4% (inactive) | 99.7 | -79.7% (inactive) | 113 | -0.322 (inactive) | -5.7e-05 (inactive) | 0.00551 (inactive) | 16.5% (inactive) | 26.6% (inactive)
8 | Cc1nc2c(C(=O)O)cnn2c(C)c1Cc1ccccc1F | 606 | -12.2% (inactive) | 11.2% (inactive) | 77.3 | -44.9% (inactive) | 105 | -0.406 (inactive) | 4.6e-06 (inactive) | 0.00393 (inactive) | -2.88% (inactive) | -3.96% (inactive)
9 | CCOC(=O)c1oc2ccccc2c1NC(=O)c1cccc(OC)c1OC | 553 | -14.1% (inactive) | -13% (inactive) | 104 | 23.6% (inactive) | 82.8 | -0.616 (inactive) | -1.9e-05 (inactive) | 0.00654 (inactive) | -0.203% (inactive) | -6.33% (inactive)
10 | O=C(NCc1ccc2c(c1)OCO2)C1CCCN(S(=O)(=O)c2cccnc2)C1 (centres undefined) | 584 | 7.6% (inactive) | -1.4% (inactive) | 96.3 | -65.3% (inactive) | 119 | -0.575 (inactive) | -2.7e-05 (inactive) | 0.00636 (inactive) | 8.73% (inactive) | 23.4% (inactive)
11 | CCOc1ccc(N(CC(=O)NCc2cccc(OC)c2)S(=O)(=O)c2c(C)noc2C)cc1 | 362 | -3.2% (inactive) | 18.9% (inactive) | 95 | -114% (inactive) | 104 | -0.415 (inactive) | 1.6e-05 (inactive) | 0.00505 (inactive) | -5.75% (inactive) | -5.65% (inactive)
12 | COc1ccc(Br)cc1CNC(=O)C1CCCN(S(C)(=O)=O)C1 (centres undefined) | 949 | -7.5% (inactive) | -7.3% (inactive) | 114 | -129% (inactive) | 113 | -0.362 (inactive) | -5.7e-05 (inactive) | 0.00566 (inactive) | 5.73% (inactive) | 33.6% (inactive)
13 | Cc1noc(C)c1CSc1nnc2n(-c3ccccc3)c(=O)c3ccccc3n12 | 342 | -4% (inactive) | 12.7% (inactive) | 85.8 | -27.6% (inactive) | 89.5 | -0.411 (inactive) | -1e-05 (inactive) | 0.00571 (inactive) | 7.36% (inactive) | 20.9% (inactive)
14 | O=C(c1ccccc1F)N1CCN(Cc2cccc(Cl)c2)CC1 | 649 | 3% (inactive) | 10.9% (inactive) | 99.3 | -3.6% (inactive) | 98.3 | -0.654 (inactive) | 1.7e-05 (inactive) | 0.00876 (inactive) | 9.77% (inactive) | 10.5% (inactive)
